Assay outcomes: PubChem, Center for Chemical Genomics, University of Michigan
Only a selection was taken, and hits are over-represented in it overall.
Dicer processing: blocks human Dicer maturation of pre-miR-21; actives 6% (n = 47,000); z-score at 25 µM; Q9UPY3; cat-ELCCA pre-miR-21 Dicer processing, chemiluminescence; active compounds read high; AID 1347074; in the data active means z-score above about 3, passing the limit was not always enough;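 further: higher signal means more uncleaved substrate so more Dicer inhibition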
Hits are given with their value; 0 = inactive.

SMILES | Dicer processing
CCOC(=O)c1cc(C)nc2ccc(Br)cc12 | 0
C/C(O)=C(\N=O)C(=O)Nc1ccccc1 | 0
CCCCCCn1c(C(C)O)nc2ccccc21 (configuration not stated) | 0
O=C1NC(c2ccc(OCc3ccccc3)cc2)Nc2sc3c(c21)CCCC3 (configuration not stated) | 3.6
COC(=O)c1cc(OC)ccc1Oc1cccc(OC)c1 | 0
Cc1ccc(OCC2CN(Cc3ccccc3)C(=O)O2)cc1 (configuration not stated) | 0
COc1ccc(C(C)=O)cc1COn1c(-c2ccccc2)nc2ccccc2c1=O | 0
COc1cccc(C2C3=C(CC(C)(C)CC3=O)Nc3ccc4ccccc4c32)c1OC (configuration not stated) | 0
Cc1cc(S(=O)(=O)Nc2ccnn2C)c(C)cc1Cl | 0
CCCNC(=O)NNC(=O)C(C)n1nnc(N2CCOCC2)n1 (configuration not stated) | 0
CCN(CC)Cc1cc(O)c(CN(CC)CC)cc1O | 0
Cc1ccc2c(c1)-c1cc(C)nn1C(c1ccc3c(c1)OCO3)N2 (configuration not stated) | 0
COc1ccc(NC(=O)c2sc3nc4c(cc3c2N)CCC4)cc1 | 0
O=C(CCSc1c(Cl)cccc1Cl)c1ccco1 | 0
COCCCNC(=S)NNC(=O)c1cc(OC)c(OC)c(OC)c1[N+](=O)[O-] | 0
N=C(N)SCc1ccccc1Cl | 0
CCOC(=O)C(=CNc1ccc(C(=O)OC)o1)C(=O)OCC | 0
CCOc1nc(-c2cccc(OC)c2)ccc1-c1noc(-c2ccncc2)n1 | 0
COC(=O)C1=C(C)Nc2nc3ccccc3n2C1c1sccc1C (configuration not stated) | 0
CCOC(=O)c1c(NC(=O)C2(S(=O)(=O)c3ccccc3)CC2)sc(C)c1C | 0
CCC/C(O)=C(/C=Nc1ccccc1C(=O)OC)C(=O)OCC | 3.2
COc1ccc(OC)c(C2Nc3ccc4ccccc4c3C3=C2C(=O)CC(C)(C)C3)c1 (configuration not stated) | 0
Cc1ccc(S(=O)(=O)N2CCOCC2)cc1C | 0
O=C(CSC1=NCCS1)Nc1nccs1 | 4
CC1CCN(C(=O)Cn2cnc3c2c(=O)n(C)c(=O)n3C)CC1 | 3.13
SMILES | Dicer processing
CC(Oc1ccc(Cl)cc1Cl)C(=O)Oc1ccc(Cl)cc1Cl (configuration not stated) | 0
CSc1scc(-c2cccc(Cl)c2)c1C#N | 0
CCOC(=O)CCc1c(CC(=O)OCC)c[nH]c1/C=N/O | 16
CCOC(=O)c1ccc2nsnc2c1 | 0
CCCS(=O)(=O)/C(C#N)=C\OCC | 0
Cn1c(=S)[nH]c2cc(C(F)(F)F)ccc21 | 0
CN=C(N)NCCC[C@H](N)C(=O)O | 0
CC(=O)N1c2ccccc2NC2=C(C(=O)CC(C)(C)C2)C1c1cccc(Cl)c1 (configuration not stated) | 0
CCCn1c(=O)cc(N)n(-c2ccc(Cl)cc2)c1=O | 5.1
CCOC(=O)c1c(NC(=O)Nc2ccc(Cl)cc2)sc(C)c1-c1ccccc1 | 0
CC(C)(C)C(=O)Nc1cc(Cl)c(Cl)cc1Cl | 0
CCCC(=O)N(c1ccc2oc(=O)sc2c1)S(=O)(=O)c1cccs1 | 0
CC1=C(C(=O)OC2CCCC2)C(c2cccs2)C2=C(CCCC2=O)N1 (configuration not stated) | 0
O=C(Nc1ccc2oc(-c3ccccc3Cl)nc2c1)c1ccc([N+](=O)[O-])o1 | 0
Cn1nccc1NC(=O)c1ccccc1 | 0
Nc1c(C(=O)N/N=C/c2ccc(Cl)cc2)sc(=S)n1-c1ccccc1 | 0
O=C1c2ccccc2C(=O)N1CNc1ccc(Oc2ccccc2)cc1 | 3.83
CC(=O)N1c2ccccc2NC2=C(C(=O)CC(C)(C)C2)C1c1c(F)cccc1Cl (configuration not stated) | 0
Cc1cc(C)nc(N2N=C(C(C)C)CC2=O)n1 | 0
O=C(Nc1cccnc1)c1cc2n(n1)C(C(F)(F)F)CC(c1ccc(Br)cc1)N2 (configuration not stated) | 4.67
O=C1CSC(=O)N1c1ccc(C(F)(F)F)cc1 | 3.93
CC(C)(C)OC(=O)N1CSC[C@H]1C(=O)O | 0
O=C(Nc1ccncc1[N+](=O)[O-])c1cccs1 | 3.54
Cn1c(=O)c2c(ncn2CC(=O)N2CCCC2)n(C)c1=O | 0
Cn1c(=O)c2c(ncn2CC(=O)NC2CCSC2=O)n(C)c1=O (configuration not stated) | 0
SMILES | Dicer processing
Cc1cccc(C)c1NC(=S)N1CCCc2ccccc21 | 0
Cn1c(-c2ccccc2)cnc1NCc1cc(Cl)ccc1O | 0
COc1cc(NC(=O)C2CC(=O)N=C(N)S2)cc(OC)c1 (configuration not stated) | 0
Cc1nccc(-c2cccc(NS(=O)(=O)c3cc(C(F)(F)F)cc(C(F)(F)F)c3)c2)n1 | 0
O=c1oc2ccccc2n1Cc1cccc(Cl)c1 | 0
CC(C)(C)C(=O)Cn1nnc(-c2cc(C(F)(F)F)cc(C(F)(F)F)c2)n1 | 0
O=[N+]([O-])c1ccc(NS(=O)(=O)c2ccc(-c3ccc(S(=O)(=O)Nc4ccc([N+](=O)[O-])cc4)s3)s2)cc1 | 5.26
N#Cc1nc(-c2ccccc2)oc1NCc1ccccc1 | 6.4
C/C(=C\c1ccc(C(C)C)cc1)C1NCC(c2ccc([N+](=O)[O-])cc2)O1 (configuration not stated) | 0
O=C1CCC(=O)N1CN(Cc1cccs1)CN1C(=O)CCC1=O | 0
Cc1c(C(=O)O)cc(-c2ccccc2)n1CCSCCO | 0
Cc1cc(NNS(=O)(=O)c2ccc(Cl)cc2)nc2c1c(C)nn2C | 4.42
CCCCOc1ccc(C2c3c(oc4ccccc4c3=O)C(=O)N2c2ccccn2)cc1 (configuration not stated) | 0
Cc1cccc(Nc2nc(-c3ccncc3)cs2)n1 | 0
O=C(CSc1nnc(OC(=O)c2cccs2)n1C1CC1)c1ccc2c(c1)OCCO2 | 0
c1ccc(-c2cc(Sc3nnc(-c4ccncc4)n3-c3ccccc3)n3ncnc3n2)cc1 | 0
CC(C)(C)NC(=O)c1nn2c(c1Cl)NC(c1ccccc1)CC2C(F)(F)F (configuration not stated) | 0
O=C(Nc1c(-c2ccccc2)nc2ccccn12)c1ccco1 | 4.89
c1ccc2cc3[nH]c(CN4CCOCC4)nc3cc2c1 | 0
O=C1COc2ccccc2N1Cc1ccccc1 | 0
CCOC(=O)C1C(=O)C(=O)N(C)C1c1ccccc1 (configuration not stated) | 0
CC(=O)N1N=C(c2ccc(Cl)cc2)OC1c1ccc(Br)cc1 (configuration not stated) | 0
Cc1[nH]c2ccccc2c1C1(O)C(=O)N(Cc2ccc(Cl)cc2)c2ccccc21 (configuration not stated) | 0
N[C@@H](Cc1cc(I)c(Oc2cc(I)c(O)c(I)c2)c(I)c1)C(=O)O | 4.34
COc1cccc(-c2cnc(NCc3ccc(Br)cc3)n2C)c1 | 0
SMILES | Dicer processing
CCCN(CCC)S(=O)(=O)c1ccc(C(=O)N2CCC3c4ccccc4C(=O)N3C2)cc1 (configuration not stated) | 0
FC(F)(F)c1ccc(SCc2ccc(Cl)cc2)nc1 | 0
Cc1c(C)c(C)c(S(=O)(=O)N2CC(C)OC(C)C2)c(C)c1C (configuration not stated) | 0
CCOc1ccc(-c2n[nH]c(C)c2Oc2ccc(F)cc2)c(O)c1 | 0
O=c1[nH]c(/C=C/c2cn(Cc3ccccc3)c3ccccc23)nc2ccccc12 | 0
Nc1nc(SCC(=O)NCCN2CCOCC2)nc2sc3c(c12)CCCC3 | 0
CCCCOC(=O)Nc1ccc(N(CC)CC)cc1 | 0
Cc1ccc(OCC2SCCN2S(=O)(=O)c2ccc(F)cc2)c([N+](=O)[O-])c1 (configuration not stated) | 0
CCOC(=O)C1=C(C)NC2=C(C(=O)c3ccccc32)C1c1cccc(OC)c1 (configuration not stated) | 0
CCCCOC(=O)n1c(=O)oc2cc(S(=O)(=O)Nc3ccc(C)cc3)ccc21 | 3.3
